Experimental data as given in PubChem BioAssay (Tox21).
Inconclusive results are not listed. Active and inactive are the calls of the source. Unless noted, the call rests on the fitted dose curve; in most records, active means well fitted curve in the direction sought with a large enough effect in the repeat runs; inconclusive means weak or mixed curves; inactive means no such curve, though single readings can be large; an effect the other way counts as inactive or inconclusive.

Tests used:
[1] = qHTS assay to identify small molecule antagonists of the glucocorticoid receptor (GR) signaling pathway - cell viability counter screen (AID 720693); further: nearly all actives have a fitted effect of over 55% in size
[2] = qHTS assay for identifying genotoxic compounds that show differential cytotoxicity against isogenic chicken DT40 cell lines with known DNA damage response pathways - wild type cell line (AID 743012); further: nearly all actives have a fitted effect of over 60% in size; further: potency means the concentration at half of the fitted maximal effect
In short: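 Viability by ATP luminescence (CellTiter-Glo, 30 min RT) after 40 h compound treatment at 37 C/5% CO2, using 300 parental DNA repair-proficient DT40 cells per well.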

[3] = qHTS assay for identifying genotoxic compounds that show differential cytotoxicity against isogenic chicken DT40 cell lines with known DNA damage response pathways - Rev3 mutant cell line (AID 743014); further: nearly all actives have a fitted effect of over 55% in size; further: potency means the concentration at half of the fitted maximal effect
[4] = qHTS assay to identify small molecule antagonists of the androgen receptor (AR) signaling pathway - cell viability counter screen (AID 743033; further: nearly all actives have a fitted effect of over 45% in size)
[5] = molecular target: Androgen receptor (Homo sapiens) (UniProt P10275); experiment: qHTS assay to identify small molecule agonists of the androgen receptor (AR) signaling pathway (AID 743036; active means well fitted activation curve with a large enough effect in the signal ratio in the repeat runs, with a control signal flat, not every such curve was filed as active; the % refers to the signal ratio)
In short: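 Quantitative HTS of the Tox21 10K library in HEK293 cells bearing a stably integrated UAS-controlled beta-lactamase reporter. Compound exposure lasted 16 h at 37C. Reporter activity was detected by FRET substrate fluorescence after 2 h at room temperature.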

[6] = molecular target: Androgen receptor (Homo sapiens) (UniProt P10275); experiment: qHTS assay to identify small molecule agonists of the androgen receptor (AR) signaling pathway using the MDA cell line (AID 743040; further: nearly all actives have a fitted effect of over 20% in size)
In short: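 Luciferase agonist assay: 16 h compound exposure at 37C without CO2 in MDA-kb2 AR-luc cells, whose MMTV promoter responds to both AR and GR. Luminescence measured after 30 min room-temperature incubation with ONE-Glo.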

[7] = qHTS assay to identify small molecule antagonists of the androgen receptor (AR) signaling pathway using the MDA cell line - cell viability counter screen (AID 743041; further: nearly all actives have a fitted effect of over 45% in size; further: potency means the concentration at half of the fitted maximal effect)
In short: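 Viability read by CellTiter-Fluor fluorescence in the same wells as the antagonist screen, added after 15.5 h of a 16 h, 37C exposure. Human breast carcinoma MDA-kb2 AR-luc cells, compounds co-dosed with agonist R1881.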

[8] = molecular target: Androgen receptor (Homo sapiens) (UniProt P10275); experiment: qHTS assay to identify small molecule antagonists of the androgen receptor (AR) signaling pathway using the MDA cell line (AID 743042; further: nearly all actives have a fitted effect of over 55% in size; further: potency means the concentration at half of the fitted maximal effect)
In short: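 Antagonist mode: compounds plus R1881 agonist added to MDA-kb2 AR-luc cells, incubated 16 h at 37C. Luciferase reporter luminescence quantified, with multiplexed CellTiter-Fluor readout for cell viability.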

[9] = qHTS assay for identifying genotoxic compounds that show differential cytotoxicity against isogenic chicken DT40 cell lines with known DNA damage response pathways - Rad54/Ku70 mutant cell line (AID 743015); further: nearly all actives have a fitted effect of over 60% in size; further: potency means the concentration at half of the fitted maximal effect
[10] = molecular target: Androgen receptor (Homo sapiens) (UniProt P10275); experiment: qHTS assay to identify small molecule antagonists of the androgen receptor (AR) signaling pathway (AID 743035; active means well fitted inhibition curve with a large enough effect in the signal ratio in the repeat runs, not every such curve was filed as active; the % refers to the signal ratio; further: potency means the concentration at half of the fitted maximal effect)
In short: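 Antagonist mode: AR-bla HEK293 cells co-treated with test compounds and agonist R1881 for 16 h at 37C, 5% CO2. Beta-lactamase activity read as FRET fluorescence after 2 h room-temperature substrate loading.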

Measured: Potency

Chain of Androgen receptor (Homo sapiens) (P10275 whole entry, looked up): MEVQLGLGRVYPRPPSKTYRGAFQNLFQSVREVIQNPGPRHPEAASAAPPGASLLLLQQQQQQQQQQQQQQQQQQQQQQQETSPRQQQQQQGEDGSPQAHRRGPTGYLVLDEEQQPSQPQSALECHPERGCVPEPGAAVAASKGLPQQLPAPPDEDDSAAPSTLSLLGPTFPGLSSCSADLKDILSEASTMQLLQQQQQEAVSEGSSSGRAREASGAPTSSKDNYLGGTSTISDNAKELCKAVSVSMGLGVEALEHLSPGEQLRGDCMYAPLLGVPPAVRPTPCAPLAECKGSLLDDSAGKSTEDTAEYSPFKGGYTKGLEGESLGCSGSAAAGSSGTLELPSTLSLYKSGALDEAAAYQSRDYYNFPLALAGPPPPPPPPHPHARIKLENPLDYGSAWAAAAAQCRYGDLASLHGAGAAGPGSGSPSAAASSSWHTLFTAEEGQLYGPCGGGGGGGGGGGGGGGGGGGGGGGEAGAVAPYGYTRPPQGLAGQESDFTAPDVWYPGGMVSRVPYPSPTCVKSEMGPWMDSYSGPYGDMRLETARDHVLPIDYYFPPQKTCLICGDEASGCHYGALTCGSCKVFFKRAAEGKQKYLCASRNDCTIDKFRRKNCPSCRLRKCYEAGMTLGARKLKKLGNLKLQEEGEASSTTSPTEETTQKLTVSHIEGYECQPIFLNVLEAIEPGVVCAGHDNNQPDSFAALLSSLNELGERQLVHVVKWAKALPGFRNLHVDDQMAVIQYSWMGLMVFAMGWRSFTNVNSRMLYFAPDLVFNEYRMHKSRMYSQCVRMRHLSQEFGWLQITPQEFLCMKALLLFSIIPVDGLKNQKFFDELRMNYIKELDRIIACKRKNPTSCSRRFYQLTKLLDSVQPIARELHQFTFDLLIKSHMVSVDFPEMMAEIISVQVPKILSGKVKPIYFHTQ

Cc1cscn1
inactive: [1] | [2] | [3] | [4] | [5] | [6] | [7] | [8]

CCCC(=O)C(=O)O
inactive: [1] | [2] | [3] | [9] | [4] | [7]

CC(C)COCC(CN(Cc1ccccc1)c1ccccc1)N1CCCC1 (stereo unspecified)
active: [2] 5.31 µM | [3] 8.41 µM | [9] 7.5 µM
inactive: [1] | [4] | [7]

O=C1Cc2ccccc2N1c1c(Cl)cccc1Cl
inactive: [1] | [6] | [7]
active: [2] 24.3 µM | [3] 34.4 µM | [9] 27.3 µM | [10] 54.9 µM | [8] 61.1 µM

CC(=O)[C@H]1[C@H](C#N)C[C@H]2[C@@H]3CC=C4C[C@@H](O)CC[C@]4(C)[C@H]3CC[C@@]21C
inactive: [1] | [4]
active: [2] 37.1 µM | [3] 37.1 µM

CCCCCCCCCI
inactive: [1] | [2] | [3] | [9] | [4] | [7]

O=C1c2ccccc2C(=O)N1CCc1noc(-c2ccc(CN3CCCCCC3)s2)n1
inactive: [1] | [7]
active: [2] 49.9 µM | [3] 39.7 µM | [9] 39.7 µM

c1ccc(C[n+]2cccc3ccccc32)cc1
inactive: [1]
active: [2] 54.5 µM | [3] 27.3 µM | [9] 27.3 µM | [7] 61.1 µM

O=C(O)CCc1nc(-c2ccccc2)c(-c2ccccc2)o1
inactive: [1] | [2] | [3] | [9] | [4] | [7]

CC1(C)O[C@@H]2C[C@H]3[C@@H]4C[C@H](F)C5=CC(=O)C=C[C@]5(C)[C@H]4[C@@H](O)C[C@]3(C)[C@]2(C(=O)CO)O1
inactive: [1] | [2] | [3] | [9] | [7]

CCCCOc1ccc(OCCCN2CCOCC2)cc1
active: [2] 2.54 µM | [3] 1.01 µM | [9] 2.27 µM
inactive: [1] | [4] | [7]

CN1C(=O)OC(C)(C)C1=O
inactive: [1] | [2] | [3] | [9] | [4] | [7]

CC1=C(Br)C(=O)C(Br)=C/C1=C(/c1ccccc1S(=O)(=O)O)c1cc(Br)c(O)c(Br)c1C
active: [2] 20.8 µM | [3] 20.8 µM | [9] 20.8 µM | [7] 41.5 µM
inactive: [1]

Cc1ccc(CO)cc1
inactive: [1] | [2] | [3] | [9] | [4] | [7]

CN(C)CCC=C1c2ccccc2C=Cc2ccccc21
active: [2] 8.41 µM | [3] 8.41 µM | [9] 10.6 µM
inactive: [1] | [7]

COc1ccccc1N1CCN(CC(O)COc2cccc3ccccc23)CC1 (stereo unspecified)
inactive: [1] | [7]
active: [2] 23.7 µM | [3] 29.8 µM | [9] 29.8 µM

CN(C)CCN1C(=O)c2ccccc2N(C)c2ccccc21
inactive: [1] | [2] | [3] | [9] | [4] | [7]

C=CC(C)(CCC=C(C)C)OC(=O)CC(C)C (stereo unspecified)
inactive: [1] | [2] | [3] | [9] | [4] | [7]

CC1(C)[C@H](C(=O)O)N2C(=O)C[C@H]2S1(=O)=O
inactive: [1] | [2] | [3] | [9] | [4] | [7]

CC(C)=CC(=O)C=C(C)C
inactive: [1] | [2] | [3] | [9] | [4] | [7]

CC[N+](CC)(CCNC(=O)C(=O)NCC[N+](CC)(CC)Cc1ccccc1Cl)Cc1ccccc1Cl
inactive: [1] | [2] | [3] | [9] | [7]

CC(C)(O)c1ccc(CNC(=O)c2cccnc2Oc2ccc3nonc3c2)cc1
inactive: [1] | [7]
active: [2] 61.1 µM | [3] 68.6 µM | [9] 61.1 µM

CCOC(C)=O
inactive: [1] | [2] | [3] | [9] | [4] | [7]

CC1(C)[C@@H](OC(=O)CCC(=O)O)CC[C@]2(C)[C@H]3C(=O)C=C4[C@@H]5C[C@@](C)(C(=O)O)CC[C@]5(C)CC[C@@]4(C)[C@]3(C)CC[C@@H]12
inactive: [1] | [2] | [3] | [9] | [7]

Cc1[nH]cnc1CN1CCc2c(c3ccccc3n2C)C1=O
inactive: [1] | [2] | [3] | [9] | [4] | [7]

CC1CC(C)C(=O)C1=O (stereo unspecified)
inactive: [1] | [2] | [3] | [9] | [4] | [7]

O=C(O)c1ccc(OCCCOc2ccc(C(=O)O)cc2)cc1
inactive: [1] | [2] | [9] | [4] | [7]

CCOC(=O)[C@H](CCc1ccccc1)N[C@@H](C)C(=O)N(CC(=O)O)C1Cc2ccccc2C1
inactive: [1] | [7]
active: [2] 21.1 µM | [9] 23.7 µM

C/C=C\C/C=C/CCCCCCCCOC(C)=O
inactive: [1] | [7]
active: [2] 27.3 µM | [3] 27.3 µM

Cc1cc(C)c(N)cc1C
inactive: [1] | [2] | [3] | [4] | [7]

FC(F)(F)c1ccccc1Cl
inactive: [1] | [2] | [3] | [4] | [7]

CC(=O)Nc1cc(S(=O)(=O)O)cc2cc(S(=O)(=O)O)c(N=Nc3ccccc3)c(O)c12
inactive: [1] | [2] | [9] | [4] | [7]

CCCCCCCC/C=C\CCCCCCCCCCCC(=O)O
inactive: [1] | [2] | [3] | [4] | [8]

CC/C=C1/OC(=O)c2ccccc21
inactive: [1] | [2] | [9] | [4] | [10] | [5] | [6] | [7] | [8]
